Experimental findings from PubChem BioAssay (NCI) are described below.

Where “and” joins values, the source holds several entries; their conditions need not be identical. Equal entries are not always repeated. The panel holds about 83,000 compounds, 20% with a hit somewhere; the sample as a whole holds those more often.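 Each cell line was grown in a 96-well plate and treated with one concentration of compound for 48 hours. Values below 10 were considered active.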 Calls of active or inactive are those of the source.

For the assay, the system named is TK-10 renal. The assay can be described thus: NCI-60 one-dose screen, 48 h (100 = growth as untreated, 0 = no growth, -100 = all killed). The settings on record: 10 µM unless noted.
Regarding `Cc1cc2c3c(nc4ccccc42)C(=O)c2cccnc2-c3n1`, the growth was -10.8% [100 µM] (active) and -100% [100 µM] (active). On to `CC(=O)Oc1ccc2ccc(=O)oc2c1OC(C)=O`, for which the growth is 62.1% [100 µM] (inactive) and 17.8% [100 µM] (inactive). The figure for `C=C1C(=O)OC2/C=C(/C)C3(O)OC(C)(CC(OC(=O)C(C)C)C12)CC3OC(C)=O` (centres undefined) is -95.3% [100 µM] (active); for `O=c1cc(-c2ccc(O)cc2)oc2cc(O[C@@H]3O[C@H](CO)[C@@H](O)[C@H](O)[C@H]3O)cc(O)c12` it is 46.1% [100 µM] (inactive) and 4% [100 µM] (active); for `CN(C)CCNc1ccc(NCC[N+](C)(C)Cc2ccc([N+](=O)[O-])cc2)c2c1C(=O)c1c(O)ccc(O)c1C2=O` it is 91.1% [100 µM] (inactive) and -23.2% [100 µM] (active). The figure for `CC(=O)c1cc2c(s1)C(=O)c1scc(C(C)=O)c1C2=O` is -9.55% [100 µM] (active) and -86% [100 µM] (active). To `O=C(O)c1cnccc1-c1cc(=O)[nH]n1-c1ccccc1` belongs 53.2% [100 µM] (inactive) and -7.14% [100 µM] (active). Take `CC1(C)CCCC(C)(C2CCC3(C)C2C(O)CC2C4(C)CCC(O)C(C)(C)C4C(O)CC23C)O1` (centres undefined): the growth was 4.11% [100 µM] (active) and -96.5% [100 µM] (active). On to `C=C1CC(O)C2C(=C)C(=O)OC2C2C(C)C(=O)CC12` (centres undefined), for which the growth is -95.6% [100 µM] (active) and -97% [100 µM] (active). `O=C1NC(=S)NC1C(Cc1ccccc1)c1ccco1` (centres undefined): the growth was 80.1% [100 µM] (inactive) and 73% [100 µM] (inactive).

With `CC#CC#C/C=C1/C=CC2(CCCCO2)O1` (centres undefined), the growth is 112% [100 µM] (inactive) and -41.5% [100 µM] (active). For `CC(=O)OCC1=C(C)C[C@H]([C@@H](COC(C)=O)C2CCC3C4C[C@H]5O[C@]56CC=CC(=O)[C@]6(C)C4CC[C@@]32C)OC1=O` (some centres undefined), the growth was -97.1% [50 µM] (active) and -100% [50 µM] (active).

In the case of `CCCC(=O)Oc1c2ccsc2c(OC(=O)CCC)c2ccsc12`, the growth was -72.5% [100 µM] (active) and -100% [100 µM] (active). To `CN(C)CCNc1ccc(NCC[N+](C)(C)Cc2ccc([N+](=O)[O-])cc2)c2c1C(=O)c1ccccc1C2=O` belongs 36.4% [25 µM] (inactive) and 2.65% [25 µM] (active).
